Only some compounds are listed: those with a hit (about 4.2% of all), similar ones and a draw of the others.
hcDAF-12 act: activates DAF-12 receptor from parasite H. contortus | activation, % at 6.8 µM | AID 652067 | HEK293 hcDAF-12 lit1-tk-luc reporter, luminescence; 0% DMSO, 100% Δ7-dafachronic acid | hit rate 1.4% among 370,000;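 active means activation above the mean of all tested compounds plus 3 SD, cut at about 5.5% in these data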
ssDAF12 agonist: activates DAF-12 receptor from parasite S. stercoralis; HEK293 ssDAF-12/GRIP1 lit1-tk-luc reporter, luminescence; % of 3 µM dafachronic acid response; activation, % at 6.8 µM; hit rate 1% among 370,000; AID 652126;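 active means activation above the mean over all tested compounds plus 3 SD, cut at about 0.9% in these data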
hgDAF-12 ag: agonists of H. glycines DAF-12 nuclear receptor; HEK293 GAL4-hgDAF12 UAS-luciferase reporter, agonist luminescence; normalized to butyrate control; activation, % at 6.8 µM; hit rate 1.8% among 370,000;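 active means activation above a cutoff set at the mean of all screened compounds plus 3 SD, cut at about 10% in these data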
esBAF inh: SWI/SNF esBAF complex inhibition | mouse ES cells, Bmi1-luciferase knock-in reporter, 24 h; 100% = twice the neutral-well signal | reporter increase, % at 12.5 µM | hit rate 2% among 350,000; in the data active means activation above about 40%; inconclusive means no clear call, values can overlap the other calls;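 further: a rise in the Bmi1 reporter signal indicates esBAF inhibition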
DAX1 StAR inh: inhibitors of DAX1 repression of SF-1 activated StAR promoter; HEK293T StAR-luciferase reporter, SF-1/DAX-1 repression relief; inhibition, % at 6.8 µM; hit rate 1.1% among 370,000;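 active means inhibition above the mean over all tested compounds plus 3 SD, cut at about 3.6% in these data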;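 further: higher inhibition means more luminescence from relief of DAX-1 repression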
Wnt act: Wnt/beta-catenin pathway activation. Wnt/beta-catenin reporter cell assay, activator, plate reader. activation, % at 9.35 µM. hit rate 1.2% among 300,000. AID 743398; in the data active means activation above about 30%, passing the limit was not always enough; inconclusive means no clear call, values can overlap the other calls
Numbers stand for hits; 0 = inactive; ? = inconclusive; - = not tested or not shown.

SMILES | hcDAF-12 act | ssDAF12 agonist | hgDAF-12 ag | esBAF inh | DAX1 StAR inh | Wnt act
CC(=O)Oc1ccc(C(=O)Nc2ccc(C3(C#N)CCCC3)cc2)cc1 | 0 | 0 | 0 | 51 | 0 | 0
COc1ccc(C(=O)NCCn2ccc3ccccc32)c(OC)c1 | 0 | 0 | 0 | 55 | 0 | 0
Brc1ccccc1OCCCn1cnc2ccccc21 | 0 | 0 | 11 | 48 | 0 | 0
O=C(NCc1ccccc1)C1C(c2ccc3c(c2)OCO3)=Nc2ccccc2N1C(=O)c1ccco1 (stereo not given) | 0 | 0 | 0 | - | 0 | 0
CCOC(=O)C/C(C)=N\Nc1nc(-c2ccccc2)cs1 | 0 | 1.7 | 0 | - | 0 | 0
Cc1cnc(NC(=O)c2ccco2)s1 | 0 | 0 | 0 | 0 | 0 | -
COCCn1c(COc2ccc(C)cc2)nc2ccccc21 | 0 | 0 | 0 | 64.1 | 0 | 0
Cc1cccc(C)c1OCC(=O)Nc1cccc(C(=O)O)c1 | 0 | 0 | 0 | - | 3.8 | 0
C=CCn1c(C)cc(C(=O)COc2nncc3ccccc23)c1C | 0 | 0 | 13.1 | 0 | 0 | -
O=C1Nc2ccccc2S/C1=C/NCc1ccccc1Cl | 0 | 0 | 0 | - | 0 | -
CCn1c(SCC(=O)Nc2cc(C)on2)nc2c([nH]c3ccccc32)c1=O | 6.0 | 0 | 0 | 0 | 0 | 0
O=C(C[C@H]1C[C@H]2c3cc(NC(=O)Nc4ccc(F)cc4)ccc3O[C@H]2[C@H](CO)O1)NC1CCCC1 | - | - | - | 0 | - | -
O=c1nc2c(-c3ccccc3F)n[nH]n2c2ccccc12 | 0 | 0 | 0 | 0 | 0 | 35.9
CNc1ccccc1C(=O)OCC(=O)c1ccccc1 | - | - | - | 58.6 | - | -
O=C(C[C@H]1C=C[C@@H](NC(=O)Nc2ccc3c(c2)OCO3)[C@H](CO)O1)NCc1ccc(Cl)cc1 | - | - | - | 0 | - | -
COc1ccc(C(=O)CSc2ccc(-c3ccccc3)nn2)cc1 | 0 | 0 | 0 | - | 0 | 0
Nc1cc2c(cc1Br)-c1ccccc1C2=NO | 0 | 0 | 0 | 63 | 0 | 34
CC(=O)N/C(N)=N/c1nc2cc(C)ccc2o1 | 0 | 0 | 11 | - | 0 | 0
Oc1ccc(Oc2ccccc2F)c2cccnc12 | 5.7 | 0 | 0 | - | - | -
COc1ccc(Nc2ccnc(Nc3ccc(OC)cc3)n2)cc1 | 0 | 0 | 0 | - | 0 | 48
COc1ccccc1Cc1c(-c2ccccc2)nc2ccc(Cl)cn12 | 0 | 1.5 | 0 | 0 | 0 | 0
CC(=O)Nc1sc2c(c1-c1nc3ccccc3s1)CN(C(C)C)C2 | 0 | 0 | 0 | - | - | -
O=C(Nc1ccccc1O)c1nc(Cl)ccc1Cl | 5.9 | 2.5 | 0 | - | 0 | 0
C(=Nc1ccc(N2CCOCC2)cc1)c1c[nH]c2ccccc12 | 0 | 0 | 0 | - | 0 | 0
O=C(CCNC(=O)c1ccc(Br)cc1)Nc1ccc(S(=O)(=O)N2CCOCC2)cc1 | 0 | 0 | 0 | 0 | 0 | 36
SMILES | hcDAF-12 act | ssDAF12 agonist | hgDAF-12 ag | esBAF inh | DAX1 StAR inh | Wnt act
Cc1noc(C)c1NC(=O)N(C)C[C@@H]1Oc2ncc(C#Cc3ccccc3)cc2C(=O)N([C@H](C)CO)C[C@@H]1C | - | - | - | 0 | - | -
Cc1onc(-c2ccccc2)c1C(=O)N1CCCc2ccccc21 | 0 | 1.0 | 0 | 0 | 0 | -
O=C(Nc1ccc2c(c1)C(=O)NC2=O)c1ccc2ncsc2c1 | 0 | 0 | 0 | - | 0 | 0
C[C@H]1CN([C@@H](C)CO)C(=O)c2cc(C#Cc3ccccc3F)cnc2O[C@H]1CN(C)C(=O)c1ccc2c(c1)OCO2 | - | - | - | 0 | - | -
CCN(CC)c1ccc(/C=N/NC(=O)c2ccoc2C)c(O)c1 | 0 | 0 | 11.6 | - | 0 | 46.7
O=C(c1cc2ccccc2o1)c1cccs1 | 0 | 0 | 0 | ? | 0 | 57.9
CC(C)C[C@H](NC(=O)N1CC(=O)Nc2ccccc21)C(=O)N[C@H](Cc1c[nH]c2ccccc12)C(=O)O | 0 | 0 | 0 | 0 | 0 | 0
CC1CCC(NC(=O)c2ccc(Br)o2)CC1 (stereo not given) | 0 | 0 | 0 | 0 | 0 | 0
NC(=O)C(CCCCN1CCCCC1)(c1ccccc1)c1ccccc1 | 0 | 0 | 0 | - | 4.1 | 0
O=C(Nc1ccc(-c2nc3cccnc3s2)cc1)c1ccc(Br)o1 | 0 | 0 | 0 | 0 | 0 | 38.7
CCOc1ccc(-c2nc(CSc3nnc(N)s3)cs2)cc1OC | 0 | 0 | 0 | 47 | 0 | -
COc1ccc2nc(NC(=O)c3cccc(OCc4c(C)noc4C)c3)sc2c1 | 0 | 0 | 0 | 0 | 0 | -
Nc1c(C(=O)c2ccccc2)sc2nsc(SCCN3CCOCC3)c12 | 0 | 0 | 0 | - | 0 | 40.1
COCC(=O)Nc1ccc2c(c1)[C@H]1C[C@@H](CC(=O)NC3CCCC3)O[C@H](CO)[C@H]1O2 | - | - | - | 0 | - | -
FC(F)Oc1ccc(N=C2SCC3CCCCN23)cc1 (stereo not given) | 0 | 0 | 0 | 75 | 0 | 0
CCOC(=O)C1CCN(C(=O)c2oc3ccc4c(c3c2C)C(O)CC2(CCCCC2)O4)CC1 (stereo not given) | 0 | 0 | 0 | 0 | 0 | 0
CC(C)CCNC(=S)Nc1ccc(F)cc1 | 0 | 0 | 0 | - | 0 | 0
c1ccc(Cn2c(-c3ccco3)nc3nc4ccccc4nc32)cc1 | 0 | 0 | 0 | - | 0 | 37.6
C[C@H]1CN([C@@H](C)CO)C(=O)Cc2cc(NC(=O)C3CC3)ccc2O[C@H]1CN(C)C(=O)Nc1ccc2c(c1)OCO2 | - | - | - | 0 | - | -
C=CCn1c(SCC(=O)N2CCN(C(=O)OCC)CC2)nc2c([nH]c3ccccc32)c1=O | 0 | 0 | 0 | 0 | 0 | -
O=C(N/N=C/c1ccc(F)cc1)c1cc(-c2ccc3c(c2)OCO3)n[nH]1 | 0 | 0 | 0 | - | 0 | 0
O=C(c1ccco1)[C@@H]1[C@@H]2C(=O)N(c3ccc(Br)cc3)C(=O)[C@@H]2C2c3ccccc3C=CN21 (stereo not given in full) | 0 | 1.2 | 0 | 0 | 0 | 0
Cc1c2ccncc2cc2c1[nH]c1ccccc12 | 0 | 0 | 11 | 0 | 0 | 0
COc1cccc2cc(-c3nnc(-c4ccccc4)o3)c(=O)oc12 | 0 | 0 | 11 | 0 | 0 | 0
COc1cccc(-c2ccc3c(c2)[C@@H]2[C@@H](CCN2C(=O)Nc2ccccc2OC)[C@@H](CO)N3C)c1 | - | - | - | 0 | - | -
CC(=O)c1ccc(NC(=O)c2noc3c2CCC3)cc1 | 0 | 0 | 0 | 0 | 0 | 0
FC(F)(F)c1cc(-c2ccccc2)nc(N2CCCCCC2)n1 | 0 | 0 | 0 | 0 | 0 | 0
